Source: PubChem BioAssay

System: Inhibin beta A chain (activin A)
Assay: INHBA (activin A) binders on microarrays, primary screen, biochemical, small-molecule microarray, 635 nm fluorescence scan (AID 1107);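 further: mouse activin A protein probed at 4.33 µg/mL on printed slides; score merges bound-protein fluorescence near 667 nm with spot signal-to-noise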
Settings: small-molecule microarray binding, higher = more signal

Row | Structure (SMILES) | composite z-score
1 | CCOC(=O)C1=C[C@@H](C(C)(C)C)N(S(=O)(=O)c2ccc(C)cc2)[C@H]1c1ccc(C)cc1 | 0.516
2 | CCOC(=O)C[C@H]1[C@H](OC(=O)c2ccccc2-c2ccccc2)[C@@H](NC(=O)c2ccccc2)c2cc(OCCCO)ccc2N1C(=O)c1ccccc1 | 0.169
3 | O=C1C2C=CC(C(O)C=Cc3ccc([N+](=O)[O-])cc3)N(Nc3ccccc3)C2C(=O)N1c1ccccc1 (stereo not drawn) | 1.06
